Pf growth 96h: Primary qHTS for delayed death inhibitors of the malarial parasite plastid, 96 hour incubation. P. falciparum luciferase reporter growth, 96 h. Potency, µM (doses to about 28.7 µM), without a hit: top-dose activity change, negative = inhibition, actives largely listed as inhibitors. 320,000 compounds, 6.9% hits. AID 504834, 2011; note: potency is the fitted concentration of half-maximal effect; % is set by controls: 0 for no effect and ±100 for the full control effect
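Luminescence readout: decreased luciferase signal marks inhibited growth of reporter-expressing P. falciparum in infected red cells (2% hematocrit, 0.05% parasitemia final), exposed to compound two generations (96 h, 37 C, 5% CO2).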
HCMV inh: qHTS Assay for inhibitors of the human cytomegalovirus (HCMV) | HFF cells, HCMV-luciferase reporter, 72 h; active compounds read low | activity change, negative = inhibition, % at 57.5 µM | 410,000 compounds, 4.5% hits; in the data active = activity change below about -60%; inconclusive = no clear call, values can overlap the other calls; inactive = above about -39%; note: % is set by controls: 0 for no effect and ±100 for the full control effect
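Cell-based, HFFs, 1000 cells/well, 16 h 37C; cpds in DMSO + HCMV-luc, MOI 1 PFU/cell; 72 h 37C; OneGlo luminescence after 5 min RT; norm. to buffer vs Salinomycin 10uM.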
Pf growth 48h: Primary qHTS for delayed death inhibitors of the malarial parasite plastid, 48 hour incubation | P. falciparum luciferase growth in erythrocytes, 48 h | Potency, µM (series often up to 28.7 µM), for inactives: at the top dose activity change, negative = inhibition, usual class: inhibitors | 310,000 compounds, 5.9% hits | AID 504832, 2011; note: potency is the fitted concentration of half-maximal effect; % is set by controls: 0 for no effect and ±100 for the full control effect
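In quantitative HTS format, infected erythrocytes bearing luciferase-reporter parasites were treated for a single generation at 37 C. Luminescence after adding detection reagent served as the growth measure.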
Shiga inhibitor: A qHTS for Small Molecule Inhibitors of Shiga Toxin | AID 2315, 2010 | inhibition, % at 38.7 µM | Vero cells, Shiga toxin protein synthesis inhibition reporter | 290,000 compounds, 9.2% hits; in the data active = inhibition mostly above about 28%, no sharp cut-off; inactive = mostly below about 43%; note: 0% is about no effect
Cycloheximide cs: Cycloheximide Counterscreen for Small Molecule Inhibitors of Shiga Toxin; max response, %; cell reporter, cycloheximide protein synthesis inhibition counterscreen; AID 2314, 2010; 300,000 compounds, 12% hits; in the data active = max response mostly above about 13%, no sharp cut-off; inactive = mostly below about 14%; note: read at 38.3 µM for the half of the compounds with a filed dose; 0% is about no effect
HCV inh: qHTS Assay for Inhibitors of Hepatitis C Virus (HCV); Huh7.5.1 HCVcc-Cre infection, luciferase reporter, 44 h; AID 651820, 2012; Potency, µM (titrated, usually from 41.8 µM), without a hit: at the top dose activity change, negative = inhibition, usual class: inhibitors; 340,000 compounds, 3.4% hits; note: potency is the fitted concentration of half-maximal effect; % is set by controls: 0 for no effect and ±100 for the full control effect
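After 44 h co-culture of compound, cells and HCVcc-Cre (~0.5 moi), substrate is added for 15 min at room temperature and luciferase measured over 15 sec. Cells were seeded at 1,000/well and pre-cultured 4 h.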
Numbers without * were called inactive; ? = inconclusive; / = no result given; [ ] = dose if it differs, or a comment. Rows were chosen to be rich in hits. Some 21% of all compounds tested hit in one or more screens of this group. Unless noted, calls come from the whole dose curve; as a rule, active = well fitted inhibition curve with a large enough effect; inconclusive = small, poorly fitted or top-dose-only effect, or another doubt; inactive = no such curve, though single readings can be large or run the other way.

SMILES	Pf growth 96h	HCMV inh	Pf growth 48h	Shiga inhibitor	Cycloheximide cs	HCV inh
COc1cccc(NC(=O)Cn2c(=O)n(Cc3ccc4c(c3)OCO4)c(=O)c3oc4ccccc4c32)c1	/	-20	/	/	/	/
COc1ccc(Cc2nc(-c3ccc(-n4cccc4)cc3)no2)cc1OC	?	?	-16%	14	14	10µM*
CN(C)c1ccc(/C=C2\CCCc3c2nc2ccccc2c3C(=O)O)cc1	42%	104	106%	118*	45*	1%
CCOc1ccc(NC(=O)c2cc3cc4cc(OC)ccc4nc3s2)cc1	/	-28	/	/	/	/
COc1ccccc1OCc1ccc(C(=O)NCc2cccnc2)o1	0%	52	-1%	-9	-2	-4%
COc1ccc(-n2c(=O)[nH]cc(C(=O)Nc3ccccc3)c2=O)cc1	19%	-64*	-1%	23	1	12%
O=c1ccnc2n1COCS2	36%	-100*	1%	-2	4	22%
Cc1cc2c(n1-c1ccc(C(=O)NCCc3ccc(Cl)cc3)cc1)CCCC2	/	-22	/	/	/	/
CCOc1cc(CNC(=O)c2ccccc2NC(=O)c2nsc3ccccc23)ccc1OC	/	-82*	/	/	/	/
CCCNC(=O)c1ccc(SCC(=O)N(CC)CC)c([N+](=O)[O-])c1	70%	-67*	-5%	11	-4	?
NC(=S)N/N=C/c1cccc(/C=N/NC(N)=S)c1	0%	0	63%	13	-2	-14%
COc1cccc(/C=N/Nc2nc(-c3cccnc3)nc3ccccc23)c1	?	-5	?	65*	18*	-13%
O=C(CC1CC2CCC1C2)OCC(=O)c1c[nH]c2ccccc12 (centres undefined)	5.2µM*	-3	?	148*	53*	0%
COCCCNC(=O)/C(C#N)=C/c1c(N2CCN(c3ccccc3)CC2)nc2ccccn2c1=O	?	57	?	13	10	5%
Cc1ccccc1C(=O)Nc1ccc2c(c1)C(=O)NC2=O	39%	-16	20%	15	8	-10%
CC(=O)N1CCc2cc(S(=O)(=O)CCC(=O)Nc3ccc4c(c3)OCCO4)ccc21	?	3	10%	27	12*	-9%
C/C(CCc1ccccc1)=N\NC(=O)C(=O)Nc1cccc(Cl)c1	?	-19	-2%	-2	-1	14%
Cc1ccc(CC(=O)NC2CCCc3ccccc32)cc1C (centres undefined)	-25%	24	10%	-6	0	-5%
C=C1CCC(O)C2(C)CCC3C(C)C(=O)OC3C12O (centres undefined)	6%	?	-23%	4	-3	5%
CCCNC(=O)c1oc2ccc3c(c2c1C)C(=O)CC(C)(C)O3	/	9	94%	50*	44*	10µM*
COc1ccc(-c2nc(S(=O)(=O)c3ccccc3)c(N3CCCC3)o2)cc1	/	0	/	/	/	/
CC(C)C[C@H](NC(=O)[C@H](Cc1ccccc1)NC(=O)CNC(=O)CNC(=O)[C@@H](N)Cc1ccc(O)cc1)C(=O)N[C@@H](CCCN=C(N)N)C(=O)N[C@@H](CCCN=C(N)N)C(=O)N[C@@H](CCC(N)=O)C(=O)N[C@@H](Cc1ccccc1)C(=O)N[C@@H](CCCCN)C(=O)N[C@H](C(=O)N[C@H](C(=O)N[C@H](C(=O)O)[C@@H](C)O)C(C)C)C(C)C	/	/	/	-4	-5	/
CCOC(=O)c1oc2ccccc2c1N	0%[5.75 µM]	43	18%	67*	27*	6%
CCN(CC)S(=O)(=O)c1ccc(NCc2ccccn2)nc1	33%	3	23%	-4	-1	9%
O=C(/C=C/c1ccccc1)c1ccc2ccccc2c1	/	32	/	/	/	-6%
SMILES	Pf growth 96h	HCMV inh	Pf growth 48h	Shiga inhibitor	Cycloheximide cs	HCV inh
CC(=O)Nc1ccc(S(=O)(=O)N[C@H]2CC[C@@]34CCCN3C(=O)CCC[C@H]4[C@H]2Cc2ccccc2)cc1	/	-8	/	/	/	/
O=C1CC(/C=C/c2ccc(Cl)cc2)=Nc2ccccc2N1	?	-91*	?	97*	39*	?
COc1ccccc1COCC(O)CN(Cc1ccco1)Cc1ccccc1O (centres undefined)	5.2µM*	-25	8.3µM*	6	-1	-12%
CCCn1c2ccccc2c2cnn(CC(=O)NCCCN3CCN(c4ccccc4)CC3)c(=O)c21	0.33µM*	-24	8%	2	-3	11µM*
CCCNC(=O)OCc1cccnc1Sc1ccc(C)cc1	52%	54	25%	98*	31*	5%
Cc1nc(Nc2ccc(Cl)cc2)c2oc3ccccc3c2n1	?	-27	?	-2	7	-18%
CN(C)c1ccc(/C=N/O)cc1	89%	-28	55%	51	15	9%
O=C(c1ccco1)[C@@H]1[C@@H]2C(=O)N(c3ccccc3)C(=O)[C@@H]2C2c3ccccc3C=CN21 (some centres undefined)	4.7µM*	48	-4%	9	14	6%
Cc1ccc(C(=O)Nc2cccnc2)cc1S(=O)(=O)N1CCCCC1	2.1µM*	-35	?	-5	2	?
Cc1c(OCC(=O)NCC(O)c2ccccc2)ccc2c(-c3ccccc3)cc(=O)oc12 (centres undefined)	-15%	?	?	-3	-4	32µM*
N#CC1=C(N)Oc2n[nH]c(-c3ccccc3)c2C1c1ccncc1 (centres undefined)	-1%	7	-15%	-13	7	-17%
O=C(COC(=O)c1c2c(nc3ccccc13)CCCC2)Nc1ccc2c(c1)OCO2	10µM*	-27	?	23	14	5.6µM*
CC(=O)c1cccc(NC(=O)c2nc3ccccc3n(C)c2=O)c1	/	84	/	/	/	/
COCCNC(=O)CCn1c(=O)c2cc(OC)c(OC)cc2n(CC(=O)Nc2ccc(F)c(Cl)c2)c1=O	/	-17	/	/	/	/
COc1cccc(CNS(=O)(=O)c2ccc3c(c2)C(C(C)C)C(=O)N3)c1 (centres undefined)	/	-10	/	/	/	/
NC(=O)COC(=O)c1c2c(nc3ccccc13)CCCC2	-20%	6	5%	-8	-2	-14%
COc1cccc(-c2nc(CS(=O)(=O)CC(=O)NC3CCCC3)c(C)o2)c1	37%	-21	14%	15	-1	?
Cc1ccc(OCc2cc(C(=O)NC(C)Cc3cnccn3)no2)cc1C (centres undefined)	-5%	/	-16%	8	13	?
Cc1nc(S(=O)(=O)N(C)c2ccccc2)c(C#N)c(C)c1Cl	74%	-97*	?	-12	-2	-25%
Cc1ccc(S(=O)(=O)NN=C2CCCc3ccccc32)cc1	/	14	/	/	/	/
CN(C)C(=O)N1CCCC(C(=O)NCCc2ccccc2)C1 (centres undefined)	46%	66	102%	95*	26*	16%
O=C(Nc1nc2c(Cl)ccc(Cl)c2s1)c1ccco1	27%	14	/	-12	-4	4%
Cc1cnc(NC(=O)CCN2C(=O)C3CCCCC3C2=O)s1 (centres undefined)	-22%	-28	39%	11	7	28%
C=CCNc1cccc2c1S(=O)(=O)N[C@@H](C)CO2	/	-17	/	/	/	/
CCNC(=S)NCc1ccc(OC)c(OC)c1	5.2µM*	-34	3%	12	-2	26%
CC(Cc1ccccc1)[n+]1cc(/N=C(\N)[O-])on1 (centres undefined)	23%	-11	-15%	-14	0	9%

Screening data from PubChem BioAssay.
